Results published in PubChem BioAssay (EPA / NIEHS).
Calls of active or inactive are those of the source. The calls were made as follows: active = hit-call score of the fitted dose curve at least 0.9, where 1 is the maximum; inactive = score below 0.9.

Assays:
[1] = ATG_E_Box_CIS: Attagene CIS-FACTORIAL HepG2 Assay for human Enhancer Box (E-box) (AID 2282936); conditions: HepG2 E-box cis-reporter transcription, actives raise or lower the signal
Outline: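 HepG2 cells transiently transfected with multiplexed cis-element reporter units sensing endogenous transcription factor activity; 24 h compound exposure. Reporter mRNA measured by RT-PCR, 6-FAM primer extension, HpaI digestion and capillary electrophoresis; bidirectional fit versus DMSO.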

[2] = ATG_EGR_CIS: Attagene CIS-FACTORIAL HepG2 Assay for human Early Growth Response 1 (EGR1) (AID 2282938); conditions: HepG2 Attagene CIS-FACTORIAL EGR reporter mRNA; actives raise or lower the signal
Outline: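 Transient transfection of human HepG2 with multiple cis-regulated reporter units, chemical exposure 24 h, total RNA isolated. Reverse transcription, PCR, fluorescent labelling and capillary electrophoresis quantify reporter transcripts; activity fitted bidirectionally against DMSO.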

[3] = ATG_M_19_CIS: Attagene CIS-FACTORIAL HepG2 Assay for M19 Transcription Factor (Internal Marker) (AID 2282939); conditions: HepG2 Attagene CIS-FACTORIAL M19 internal marker reporter; actives raise or lower the signal
Outline: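 Readout: fluorescent reporter-transcript fragments by capillary electrophoresis after RT-PCR. Human HepG2 liver cells carried transfected MRTU constructs reporting endogenous transcription-factor activity; exposure 24 h. Gain or loss of signal fitted relative to DMSO.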

[4] = ATG_ERE_CIS: Attagene CIS-FACTORIAL HepG2 Assay for Estrogen Response Element (ERE) (AID 2282940); conditions: HepG2 ERE cis-reporter, Attagene RNA transcript; actives raise or lower the signal
Outline: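 Readout: reporter mRNA induction by RT-PCR, FAM-labelled primer extension, HpaI digestion and capillary electrophoresis, 24 h after dosing transfected HepG2 cells. Endogenous transcription factors act on cis-element-regulated reporters. Gain or loss fitted against DMSO.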

[5] = ATG_Ets_CIS: Attagene CIS-FACTORIAL HepG2 Assay for human Erythroblast Transformation Specific (ETS) (AID 2282941); conditions: HepG2 ETS cis-reporter transcription, actives raise or lower the signal
Outline: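 Steps: transfect HepG2 with multiple reporter units; treat compound 24 h; isolate RNA, DNase-treat, reverse-transcribe; PCR-amplify, label with 6-FAM, digest with HpaI; separate by capillary electrophoresis. Activity fitted both directions versus DMSO.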

[6] = biological target: Hepatocyte nuclear factor 3-beta (Homo sapiens) (UniProt Q9Y261); test: ATG_FoxA2_CIS: Attagene CIS-FACTORIAL HepG2 Assay for human Forkhead box A2 (FOXA2) (AID 2282942); conditions: HepG2 cis-reporter transcription factor activity, 24 h; actives raise or lower the signal
Outline: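 Transient MRTU transfection of HepG2 liver cells; 24 h treatment; total RNA → oligo(dT) RT → PCR → FAM primer extension → HpaI cut → CE. Bidirectional fit vs DMSO.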

[7] = ATG_FoxO_CIS: Attagene CIS-FACTORIAL HepG2 Assay for human Forkhead box O (FoxO) (AID 2282943); conditions: HepG2 Attagene cis-reporter, FoxO element, mRNA; actives raise or lower the signal
Outline: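 HepG2 cells transiently transfected with cis-promoter-driven multiple reporter transcription units; 24 h after chemical dosing, reporter mRNA quantified by RT-PCR, fluorescent primer extension, HpaI digestion and capillary electrophoresis. Bidirectional fitting versus DMSO baseline.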

[8] = ATG_GATA_CIS: Attagene CIS-FACTORIAL HepG2 Assay for human GATA Binding Protein (AID 2282944); conditions: HepG2 GATA cis-element reporter, Attagene multiplex mRNA; actives raise or lower the signal
Outline: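 Read-out: fluorescent reporter mRNA fragments resolved by capillary electrophoresis after RT-PCR. Human liver HepG2 cells carried transiently transfected cis-regulated reporter constructs; chemicals incubated 24 h; gain or loss of signal fitted relative to DMSO.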

[9] = ATG_GLI_CIS: Attagene CIS-FACTORIAL HepG2 Assay for human Zinc Finger Protein GLI1 (AID 2282945); conditions: HepG2, Attagene cis-factorial reporter mRNA, GLI element; actives raise or lower the signal
Outline: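 HepG2 cells transiently transfected with cis-promoter multiplexed reporter units report endogenous transcription factor activity. After 24 h chemical exposure, reporter mRNA was quantified by RT-PCR, 6-FAM labelling, HpaI digestion and capillary electrophoresis, with bidirectional fitting against DMSO.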

[10] = ATG_M_61_CIS: Attagene CIS-FACTORIAL HepG2 Assay for M61 Transcription Factor (Internal Marker) (AID 2282937); conditions: HepG2 Attagene CIS-FACTORIAL M61 internal marker reporter; actives raise or lower the signal
Outline: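 Human liver HepG2, transient MRTU transfection (cis promoter elements), 24 h compound. Total RNA → oligo(dT) RT → PCR → FAM label → HpaI → CE. Internal background marker; bidirectional fitting, DMSO = baseline.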

Measured: AC50

Chain of Hepatocyte nuclear factor 3-beta (Homo sapiens) (Q9Y261 whole entry, looked up): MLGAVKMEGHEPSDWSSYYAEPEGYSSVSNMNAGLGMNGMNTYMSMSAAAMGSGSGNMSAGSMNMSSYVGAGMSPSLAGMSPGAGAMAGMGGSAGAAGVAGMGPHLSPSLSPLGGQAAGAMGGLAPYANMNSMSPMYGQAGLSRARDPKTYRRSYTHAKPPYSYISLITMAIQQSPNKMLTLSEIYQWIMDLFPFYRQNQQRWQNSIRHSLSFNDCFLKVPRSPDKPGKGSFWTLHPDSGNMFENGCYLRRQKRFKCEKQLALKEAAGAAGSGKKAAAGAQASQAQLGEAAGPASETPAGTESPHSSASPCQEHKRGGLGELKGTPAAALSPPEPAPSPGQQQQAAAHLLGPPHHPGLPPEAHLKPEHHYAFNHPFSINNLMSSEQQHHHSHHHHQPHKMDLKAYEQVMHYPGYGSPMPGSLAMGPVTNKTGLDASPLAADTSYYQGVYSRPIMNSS

Cc1oncc1C(=O)Nc1ccc(C(F)(F)F)cc1
active: [4] 25.7 µM
inactive: [1] | [2] | [3] | [5] | [6] | [7] | [8] | [9]

C=C(C)c1cccc(C(C)(C)N=C=O)c1
inactive: [1] | [2] | [3] | [4] | [5] | [6] | [7] | [8] | [9]

CC(=O)OCCC1CCCCC1
inactive: [1] | [2] | [3] | [4] | [5] | [6] | [7] | [8] | [9]

CC(C)CCCCCOC(=O)CCS
inactive: [1] | [10] | [2] | [3] | [5] | [7] | [8] | [9]

CCCCCCOC(=O)C(C)CC (stereo unspecified)
inactive: [1] | [2] | [3] | [4] | [5] | [6] | [7] | [8]

CCCCC(CC)CCC(CC(C)C)OS(=O)(=O)O (stereo unspecified)
inactive: [1] | [2] | [3] | [4] | [5] | [6] | [7] | [8] | [9]

N#CCc1ccc(Cl)cc1Cl
inactive: [1] | [2] | [3] | [4] | [5] | [7] | [8]

CC(C)CCCC(C)CC=O (stereo unspecified)
inactive: [1] | [2] | [3] | [4] | [5] | [6] | [7] | [8] | [9]

O=c1c2ccccc2nnn1CCl
inactive: [1] | [2] | [3] | [4] | [5] | [6] | [7] | [8] | [9]

CC(=O)C=CC1C(C)=CCC(C)C1(C)C (stereo unspecified)
inactive: [1] | [2] | [3] | [4] | [5] | [6] | [7] | [8] | [9]

c1ccc(-c2ccccn2)nc1
inactive: [2] | [3] | [5] | [6] | [7] | [8] | [9]
active: [1] 61.2 µM

CCC(C)(C)C1CCCCC1OC(C)=O (stereo unspecified)
inactive: [1] | [2] | [3] | [4] | [5] | [6] | [7] | [8] | [9]

CCCC(=O)OCc1ccccc1
inactive: [1] | [10] | [2] | [3] | [5] | [7] | [8] | [9]

CNC(=S)NN
inactive: [1] | [2] | [3] | [4] | [5] | [6] | [7] | [8] | [9]

CCc1c(C(=O)O)c(=O)cnn1-c1ccc(Cl)cc1
inactive: [1] | [10] | [2] | [3] | [5] | [7] | [8] | [9]

c1ccc2c(c1)ccc1ncccc12
inactive: [1] | [2] | [3] | [4] | [5] | [6] | [7] | [8] | [9]

C#CC1(O)CC[C@H]2[C@@H]3CCC4=CCCC[C@@H]4[C@H]3CC[C@@]21C (stereo partly specified)
active: [3] 55.9 µM | [4] 0.0188 µM | [5] 62.5 µM
inactive: [1] | [2] | [6] | [7] | [8] | [9]

O=C1CCCCCCCCCCCCCCCO1
inactive: [1] | [2] | [3] | [4] | [5] | [6] | [7] | [8] | [9]

CCC(Cc1ccccc1)(C(=O)c1ccc(N2CCOCC2)cc1)N(C)C (stereo unspecified)
inactive: [3] | [5] | [7] | [8] | [9]
active: [1] 17 µM | [2] 31.6 µM | [4] 5.54 µM

CC(=O)c1ccc2c(c1)CCCC2
inactive: [1] | [2] | [3] | [4] | [5] | [6] | [7] | [8] | [9]

CCCCCC/C=C\CCCCCCCC(=O)O
inactive: [1] | [2] | [3] | [4] | [5] | [6] | [7] | [8] | [9]

FC(F)=C(F)OC(F)(F)C(F)(F)C(F)(F)F
inactive: [1] | [10] | [2] | [3] | [5] | [7] | [8] | [9]

C=C[Si](C)(C)O[Si](C)(C)C=C
inactive: [1] | [2] | [3] | [4] | [5] | [6] | [7] | [8] | [9]

C(=CC=Nc1ccccc1)C=CNc1ccccc1
inactive: [1] | [2] | [3] | [4] | [5] | [6] | [7] | [8] | [9]

CCCCCC/C=C/C=O
inactive: [1] | [2] | [3] | [5] | [6] | [7] | [9]

CC(=O)Nc1ccc2c(c1)Cc1cc(NC(C)=O)ccc1-2
inactive: [1] | [2] | [3] | [5] | [6] | [7] | [8] | [9]

Nc1ccc(-c2ccc(F)cc2)cc1
active: [4] 18.2 µM
inactive: [1] | [2] | [3] | [5] | [6] | [7] | [8] | [9]

Nc1cccc(C(F)(F)F)c1
inactive: [1] | [2] | [3] | [4] | [5] | [7] | [8] | [9]

CC(C)(C)c1n[nH]c(=O)n(N)c1=O
inactive: [1] | [2] | [3] | [4] | [5] | [6] | [7] | [8] | [9]

CC(C)C1=CC2=CC[C@@H]3[C@](C)(CCC[C@@]3(C)C(=O)O)[C@H]2CC1
active: [2] 60.3 µM | [8] 54.1 µM
inactive: [1] | [3] | [4] | [5] | [6] | [7] | [9]

CC1(C)[C@H]2CC[C@]1(C)C(=O)C2
inactive: [1] | [2] | [3] | [4] | [5] | [6] | [7] | [8] | [9]

CC(=O)OC(C)C
inactive: [1] | [2] | [3] | [4] | [5] | [6] | [7] | [8] | [9]

CCCCCCCCCCCCCCCC[n+]1ccccc1
inactive: [1] | [2] | [3] | [4] | [6] | [7] | [8]
active: [5] 9.08 µM

O=c1cc(-c2ccccc2)oc2ccccc12
inactive: [1] | [3] | [4] | [5] | [6] | [7] | [8] | [9]
active: [2] 82.1 µM

C=CC(=O)OCCOC1C2CCC1C1CC=CC12 (stereo unspecified)
inactive: [1] | [2] | [3] | [4] | [5] | [6] | [7] | [8]

CCOC(=O)Cc1cccc2ccccc12
inactive: [1] | [2] | [3] | [4] | [5] | [6] | [7] | [8] | [9]

CCN(CC#N)c1cccc(C)c1
inactive: [1] | [2] | [3] | [5] | [6] | [7] | [8] | [9]

COc1ccc2nc(N)sc2c1
inactive: [1] | [10] | [2] | [3] | [5] | [7] | [8] | [9]

C=CCCCCCCCCC(=O)OCCCC
inactive: [1] | [2] | [3] | [4] | [5] | [6] | [7] | [8]

CC1=CC[C@H](C(C)C)C=C1
inactive: [1] | [10] | [2] | [3] | [5] | [7] | [8] | [9]
